According to PubChem BioAssay (Tox21):
Inconclusive results are not listed. Calls of active or inactive are those of the source. Unless noted, calls follow the shape of the dose curve; as a rule, active = well fitted curve in the direction sought with a large enough effect in the repeat runs; inconclusive = weak or mixed curves; inactive = no such curve, though single readings can be large; an effect the other way counts as inactive or inconclusive.

Legend:
[1] = qHTS assay for small molecules that induce genotoxicity in human embryonic kidney cells expressing luciferase-tagged ATAD5 (AID 651632); also: nearly all actives have a fitted effect of over 15% in size; also: potency is read from the fitted curve at half-maximal effect
Procedure, shortened: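 Quantitative HTS in HEK293T expressing luciferase-tagged ATAD5, whose levels rise upon DNA damage. Exposure ran 16 hr at 37C and 5% CO2, with luminescence read 30 min after Amplite addition at room temperature.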

[2] = qHTS assay for small molecule agonists of the p53 signaling pathway - cell viability (AID 651633; calls by dose curve;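 also: p53RE-bla HCT reporter cells with a stable beta-lactamase p53 reporter; series mostly up to about 83 µM; nearly all actives have a fitted effect of over 30% in size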)
Procedure, shortened: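 p53RE-bla cells, seeded at 4,000 per well and rested 5 h at 37 C/5% CO2, received compounds in DMSO for 16 h at 37 C. CellTiter-Glo was then added, and luminescence was read after 30 min at room temperature to gauge cytotoxicity.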

[3] = qHTS assay for small molecules that induce genotoxicity in human embryonic kidney cells expressing luciferase-tagged ATAD5 - cell viability (AID 651634; calls by dose curve; also: nearly all actives have a fitted effect of over 25% in size)
Procedure, shortened: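 After 15.5 hr incubation with compound at 37C, 5% CO2, HEK293T ATAD5-luciferase cells received CellTiter-Fluor reagent; fluorescence intensity was quantified following 30 min at 37C.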

[4] = qHTS assay for small molecule disruptors of the mitochondrial membrane potential - cell viability (AID 720634; calls by dose curve;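 also: human HepG2 liver cancer cells; series mostly up to about 83 µM; nearly all actives have a fitted effect of over 20% in size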)
Procedure, shortened: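 ATP-based luminescent viability readout (CellTiter-Glo, 30 min, room temperature) in HepG2 cells multiplexed with the m-MPI membrane potential dye; compound exposure lasted 1 hr at 37 C.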

[5] = qHTS assay for small molecule disruptors of the mitochondrial membrane potential (AID 720635); also: potency is read from the fitted curve at half-maximal effect
Procedure, shortened: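 HepG2 cells (2,000/well) attached overnight at 37C, then took compound for 1 hr at 37C, 5% CO2. Mito-MPS dye was added for 30 min; fluorescence was read at 490/535 nm (monomers) and 540/590 nm (aggregates).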

[6] = qHTS assay to test for compound auto fluorescence at 590 nm (red) in HepG2 cells (AID 720674)
Procedure, shortened: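 Rose Bengal sodium served as the red fluorophore standard. HepG2 monolayers (overnight attachment, MEM with 10% FBS) were exposed to test compounds for 1 hr at 37 C and read at Ex 540/Em 590 nm.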

[7] = qHTS assay to test for compound auto fluorescence at 535 nm (green) in HepG2 cells (AID 720675)
[8] = qHTS assay to test for compound auto fluorescence at 460 nm (blue) in HEK293 cells (AID 720678)
Procedure, shortened: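 Intrinsic compound fluorescence is recorded in live HEK293 cultures after overnight incubation at 37C, 5% CO2, using excitation 405 nm and emission 460 nm. Values are referenced to triamterene.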

[9] = qHTS assay to test for compound auto fluorescence at 590 nm (red) in HEK293 cells (AID 720679)
Procedure, shortened: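 Red autofluorescence, HEK293 cells: 2,000 cells/well; attach 4-5 hr 37C; add 23 nL cpd or DMSO; incubate o/n 37C 5% CO2; read Ex540/Em590; Rose Bengal sodium reference.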

[10] = qHTS assay to test for compound auto fluorescence at 535 nm (green) in HEK293 cells (AID 720680)
[11] = qHTS assay to test for compound auto fluorescence at 460 nm (blue) in HEK293 cell free culture (AID 720681)
Procedure, shortened: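 Test compounds were pinned into cell-free culture medium (DMEM with 10% FBS) and fluorescence was read directly at Ex/Em 405/460 nm. Signals were expressed as fluorescence equivalents of triamterene, with DMSO vehicle as control.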

[12] = qHTS assay to test for compound auto fluorescence at 535 nm (green) in HEK293 cell free culture (AID 720682)
Procedure, shortened: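 Measurement is a direct plate read of green fluorescence (485 nm in, 535 nm out) after compound addition to serum-supplemented DMEM lacking cells, with fluorescein used to express intensities.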

[13] = qHTS assay to test for compound auto fluorescence at 590 nm (red) in HEK293 cell free culture (AID 720683)
Procedure, shortened: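 Tox21 10K library compounds were pinned into cell-free DMEM with 10% FBS and fluorescence was read at excitation 540 nm. Activity is expressed as Rose Bengal sodium equivalency.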

[14] = qHTS assay to test for compound auto fluorescence at 590 nm (red) in HepG2 cell free culture (AID 720684)
Procedure, shortened: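 Ex 540 / Em 590 nm read of compound in cell-free MEM (10% FBS). Rose Bengal sodium reference.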

[15] = qHTS assay to test for compound auto fluorescence at 460 nm (blue) in HepG2 cell free culture (AID 720685)
Procedure, shortened: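 Cell-free plates of MEM plus 10% FBS received 23 nL compound or DMSO vehicle; blue-channel (405/460 nm) intensity scored against triamterene as reference fluorophore.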

[16] = qHTS assay to test for compound auto fluorescence at 535 nm (green) in HepG2 cell free culture (AID 720686)
[17] = qHTS assay to test for compound auto fluorescence at 460 nm (blue) in HepG2 cells (AID 720687)
Procedure, shortened: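 Cells (2,000/well in MEM with 10% FBS) attached overnight at 37 C, then were exposed to compound or DMSO for 1 hr at 37 C, 5% CO2. Fluorescence read at Ex/Em 405/460 nm, expressed as triamterene-equivalent signal.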

[18] = target: Glucocorticoid receptor (Homo sapiens) (UniProt P04150); test: qHTS assay to identify small molecule agonists of the glucocorticoid receptor (GR) signaling pathway (AID 720691; active = well fitted activation curve with a large enough effect in the signal ratio in the repeat runs, not every such curve was filed as active; the % refers to the signal ratio)
Procedure, shortened: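 Cells: GR-bla HeLa, endogenous GR with stably integrated GRE-beta-lactamase reporter. Treatment 18 h, 37 C, compounds delivered in DMSO. Detection via LiveBLAzer B/G FRET substrate, 2 h RT, fluorescence intensity.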

[19] = target: Glucocorticoid receptor (Homo sapiens) (UniProt P04150); test: qHTS assay to identify small molecule antagonists of the glucocorticoid receptor (GR) signaling pathway (AID 720692; active = well fitted inhibition curve with a large enough effect in the signal ratio in the repeat runs, not every such curve was filed as active; the % refers to the signal ratio)
Procedure, shortened: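 Quantitative HTS in antagonist format: HeLa cells expressing endogenous GR and a stably integrated GRE-bla reporter, stimulated with 5 nM dexamethasone (final) alongside test compounds for 18 h.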

[20] = qHTS assay for small molecule agonists of the p53 signaling pathway (AID 651631; calls by dose curve; also: nearly all actives have a fitted effect of over 15% in size)
Procedure, shortened: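 Quantitative high-throughput format: 4,000 p53RE-bla HCT-116 cells/well, 5 h pre-incubation, 16 h compound exposure at 37 °C, 2 h room-temperature substrate step, fluorescence intensity measured.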

Measured: Potency

Sequence of Glucocorticoid receptor (Homo sapiens) (P04150 whole entry, looked up): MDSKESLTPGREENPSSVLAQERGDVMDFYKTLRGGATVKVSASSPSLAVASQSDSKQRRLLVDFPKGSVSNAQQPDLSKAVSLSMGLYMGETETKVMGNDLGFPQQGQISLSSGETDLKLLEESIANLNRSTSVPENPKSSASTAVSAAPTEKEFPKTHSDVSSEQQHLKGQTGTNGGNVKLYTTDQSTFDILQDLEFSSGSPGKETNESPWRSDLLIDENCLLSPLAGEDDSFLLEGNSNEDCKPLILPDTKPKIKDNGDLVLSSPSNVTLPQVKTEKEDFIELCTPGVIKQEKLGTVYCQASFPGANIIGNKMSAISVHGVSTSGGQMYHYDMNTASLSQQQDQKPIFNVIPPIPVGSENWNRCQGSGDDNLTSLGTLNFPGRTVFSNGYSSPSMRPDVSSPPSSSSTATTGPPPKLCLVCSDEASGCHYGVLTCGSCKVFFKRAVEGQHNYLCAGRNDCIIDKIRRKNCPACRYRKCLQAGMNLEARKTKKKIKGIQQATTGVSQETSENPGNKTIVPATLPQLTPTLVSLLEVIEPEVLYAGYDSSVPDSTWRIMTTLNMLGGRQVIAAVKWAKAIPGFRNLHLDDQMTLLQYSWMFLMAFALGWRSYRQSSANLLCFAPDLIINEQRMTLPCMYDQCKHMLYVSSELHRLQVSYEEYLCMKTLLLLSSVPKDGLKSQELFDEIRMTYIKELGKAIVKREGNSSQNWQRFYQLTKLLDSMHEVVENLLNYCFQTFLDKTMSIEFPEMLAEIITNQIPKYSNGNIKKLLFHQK

N#Cc1ccccc1C#N
inactive: [1] | [2] | [3] | [4] | [5] | [6] | [7] | [8] | [9] | [10] | [11] | [12] | [13] | [14] | [15] | [16] | [17]

CCC(C)c1nccnc1OC (configuration not stated)
inactive: [1] | [2] | [3] | [4] | [5] | [6] | [7] | [8] | [9] | [10] | [11] | [12] | [13] | [14] | [15] | [16] | [17] | [18] | [19]

C/C(=N\O)c1ccc(OCC(=O)N2CCCCC2)cc1
inactive: [2] | [3] | [4] | [5] | [6] | [7] | [8] | [9] | [10] | [11] | [12] | [13] | [14] | [15] | [16] | [17]
active: [1] 23.7 µM

CCc1ncc(C)[nH]1
inactive: [20] | [2] | [3] | [4] | [6] | [7] | [8] | [10] | [11] | [12] | [13] | [15] | [16] | [17] | [18] | [19]

CC(C)(O)c1ccc(C(C)(C)O)cc1
inactive: [1] | [2] | [3] | [4] | [5] | [6] | [7] | [8] | [9] | [10] | [11] | [12] | [13] | [15] | [16] | [17] | [18]

CCOC(=O)COc1ccc2c(C)c(CCN(CC)CC)c(=O)oc2c1Cl
inactive: [20] | [2] | [3] | [4] | [6] | [7] | [8] | [10] | [11] | [12] | [13] | [14] | [15] | [16] | [17]

CCOc1ccccc1OCCN[C@H](C)Cc1ccc(OC)c(S(N)(=O)=O)c1
inactive: [1] | [2] | [3] | [4] | [6] | [7] | [8] | [9] | [10] | [11] | [12] | [13] | [14] | [15] | [16] | [17]
active: [5] 24.8 µM

CC(C)(C)c1ccc(N)cc1
inactive: [1] | [2] | [3] | [4] | [5] | [6] | [7] | [8] | [9] | [10] | [11] | [12] | [13] | [14] | [15] | [16] | [17] | [18]

CCCCCCCCCCCCCCCC/C=C/C1CC(=O)OC1=O (configuration not stated)
inactive: [20] | [2] | [3] | [4] | [7] | [8] | [9] | [10] | [11] | [12] | [13] | [14] | [15] | [16] | [17] | [18]

O=S(=O)(O)c1cc(I)c(O)c2ncccc12
inactive: [1] | [2] | [3] | [4] | [5] | [6] | [7] | [8] | [9] | [10] | [11] | [12] | [13] | [14] | [15] | [16] | [17]

COCc1nnc(-c2ccc[n+]([O-])c2)n1-c1c(Cl)c(Cl)cc2[nH]c(=O)c(=O)[nH]c12
inactive: [1] | [2] | [3] | [4] | [5] | [6] | [7] | [8] | [9] | [10] | [11] | [12] | [13] | [14] | [15] | [16] | [17]

CCN1CCN(C(=O)N[C@@H](C(=O)N[C@@H]2C(=O)N3[C@@H]2SC(C)(C)[C@H]3C(=O)O)c2ccccc2)C(=O)C1=O
inactive: [1] | [2] | [3] | [4] | [5] | [6] | [7] | [8] | [9] | [10] | [11] | [12] | [13] | [15] | [16] | [17]

Cc1ccc(Br)cc1
inactive: [2] | [3] | [4] | [6] | [7] | [8] | [9] | [10] | [11] | [12] | [13] | [14] | [15] | [16] | [17] | [18] | [19]

CCCCCCC(=O)c1ccccc1
inactive: [2] | [3] | [4] | [5] | [6] | [7] | [8] | [9] | [10] | [11] | [12] | [13] | [14] | [15] | [16] | [17]

C=CC(=O)OCCOCCOCC
inactive: [2] | [3] | [4] | [5] | [6] | [7] | [8] | [9] | [10] | [11] | [12] | [13] | [14] | [15] | [16] | [17] | [18]
